Results from PubChem BioAssay (NCI).
This is part of a sample that, as a whole, favours compounds with a hit. Of some 83,000 tested, about 20% had one in any assay.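 Single-dose data. Exposure time 48 hours. Values below 10 considered active.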 A number with no mark means an inactive call. The source made the active and inactive calls.

Test system: HCC-2998 colon
Test: NCI-60 one-dose screen, 48 h (100 = growth as untreated, 0 = no growth, -100 = all killed)
Conditions: 10 µM unless noted

Going from `COc1cc(C2CC(c3ccc(C)cc3)=NN2C(C)=O)ccc1Oc1ccnc2cc(Cl)ccc12` (configuration not stated) to `COc1ccc(C2CC(c3cccc(Nc4ccnc5cc(Cl)ccc45)c3)=NN2C=O)cc1` (configuration not stated), the growth falls from 83.3% to 35.4%.

Compared with `O=c1c(O)cccn1CCCNCCCN(CCCn1cccc(O)c1=O)CCCn1cccc(O)c1=O`, `CCCn1cnc2c1c(=O)n(CCCCC(C)=O)c(=O)n2C` is lower in growth: 101% for the first, 100% for the second.

Compared with `CCCCCCCCSc1ncnc2c1ncn2CO`, `CCCCCCCCCCCCCCCCN=C(CC(=O)O)C(=O)O` is lower in growth: 109% for the first, 104% for the second.

Going from `O=C1Cc2cc(CCN3CCN(CCOCCO)CC3)c(Cl)cc2N1Cc1ccc(-c2ccccc2-c2nn[nH]n2)cc1` to `COc1ccc(-c2nn(-c3ccccc3)cc2/C=C2\SC(=S)N(CCc3ccc(O)cc3)C2=O)cc1`, the growth rises from 88.5% to 107%.

First: COC(=O)c1ccc2c(c1)nc(-c1ccc(O)c(OC)c1)n2-c1cc(C(C)(C)C)[nH]n1
Second: COc1ccc(-c2c(-c3cc(OC)c(OC)c(OC)c3)noc2N)cc1
The growth of the first is higher: 115% for the first, 17.4% for the second.

First: COc1cc(/C=C/c2nnc(-c3cc(-c4ccccc4)n[nH]3)o2)cc(OC)c1OC
Second: COc1ccc2c(c1)C(=O)/C(=C/c1cccc(OCC(=O)c3ccccc3)c1)CC2
The growth of the first is higher: 98.3% for the first, 96.4% for the second.

Going from `CCOC(=O)c1c2c(c(C)n1Cc1ccc(OC)cc1)-c1nc(N)ncc1CC2` to `COc1ccc(-c2noc(N)c2-c2cc(OC)c3c(c2)OCO3)cc1`, the growth falls from 80.3% to 46%.

First: O=C(Nc1ccncc1)C(=O)c1cn(S(=O)(=O)c2cccc(F)c2)c2ccccc12
Second: c1ccc(-n2nnnc2-c2cccc3ccccc23)cc1
The growth of the first is higher: 66.2% for the first, 23.5% for the second.

First: Nc1nc(N)c([N+](=O)[O-])c(=O)[nH]1
Second: Cc1nn(-c2ccc(Br)cc2)c2nc3c(nc12)C(=O)C(=O)c1ccccc1-3
The growth of the first is higher: 103% for the first, 93% for the second.

First: NC(=O)N/N=C/c1ccc(Br)o1
Second: O=Nc1ccc(O)c(=O)cc1
The growth of the first is lower: 96.5% for the first, 97.8% for the second.

Compared with `O=C(/C=C/c1cccnc1)NCCCCC1CCCN(C(=O)c2ccccc2)C1` (configuration not stated), `O=Cc1c[nH]c2ccc(NC(=O)OCc3ccccc3)cc12` is higher in growth: 46.6% for the first, 96.2% for the second.

Compared with `CCC(C)CC(C)C(=O)c1c(O)ccn(O)c1=O` (configuration not stated), `COC(=O)CC1=C(C)/C(=C/c2[nH]c(-c3ccc[nH]3)cc2OC)N=C1C` is lower in growth: 89.7% for the first, 11.3% for the second.

Going from `OC(CCC(O)(c1ccccc1)c1ccccc1)(c1ccccc1)c1ccccc1` to `COc1ccc(Nc2nccc(N3CCN(c4c5ccc(Cl)cc5nc5ccc(OC)cc45)CC3)n2)cc1`, the growth rises from 83.4% to 93.9%.

Going from `Cc1cc(C)n2nc(SCC(=O)Nc3sc4c(c3C(N)=O)CCC4)nc2n1` to `C=Cc1nn2c(CCC(=O)c3nc4ccccc4[nH]3)nnc2s1`, the growth falls from 118% to 98%.

In the case of `CN=C(NC)N/N=C(C)\C=N\NC(=NC)NC`, the growth is reported as 110%.

With `CCCCCCCC/C=C/CCCCCCCC1=NC(C)(C)CN1CC(C)O` (configuration not stated) the growth was 0.965% (active).
In the case of `N#CCCCCCn1c2ccccc2c2c3c(c4c5ccccc5[nH]c4c21)C(=O)N(O)C3=O`, the growth is reported as 1.36% (active).
For `CCN(CC)c1ccc(C(O)C2=CC(=O)c3ccccc3C2=O)cc1` (configuration not stated), the growth was -60.5% (active).
